Measurements as given in PubChem BioAssay AID1159580 (chemical genetic matrix, 2015).
Several values for one entry are separate records, joined by “and”; a condition that tells them apart may be missing. Equal values may be shown once. The whole screen tested about 5,500 compounds, of which about 2,000 (36%) were called active. About 18% were inconclusive and are not listed. No stated cut-off is given here; in the data, active means normalized growth mostly below about 0.91 (no sharp cut-off); inconclusive means no clear call, values can overlap the other calls; inactive means mostly above about 0.92. The list shows a part of the results.

Experiment: chemical genetic growth profiling, strain panel (AID 1159580);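 further: tested at 20 µM; growth read once vehicle control cultures reached saturation at 30 °C; 1 = growth at the plate median or of vehicle wells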
Conditions: S. cerevisiae deletion strains, growth OD

Measured: normalized growth

CCN(CC)CCCC(C)Nc1ccnc2cc(Cl)ccc12 (configuration not stated)
inactive: locus YAL013W, strain DEP1, stronger effect = lower value 1.02 and 1.01 | locus YAL021C, strain ccr4, stronger effect = lower value 1.04 | locus YAL026C, strain drs2, stronger effect = lower value 1.02 | locus YAL030W, strain snc1, stronger effect = lower value 1.02 | locus YAL040C, strain CLN3, stronger effect = lower value 1.01 | locus YBL061C, strain skt5, stronger effect = lower value 1.03 | locus YBR009C, strain hhf1, stronger effect = lower value 1.01 | locus YBR021W, strain FUR4, stronger effect = lower value 0.976 | locus YBR023C, strain chs3, stronger effect = lower value 1.03 | locus YBR171W, strain sec66, stronger effect = lower value 1.05 | locus YBR229C, strain ROT2, stronger effect = lower value 1.01 | locus YBR231C, strain swc5, stronger effect = lower value 1.03 | locus YBR279W, strain paf1, stronger effect = lower value 1.02 | locus YCL011C, strain gbp2, stronger effect = lower value 1.04 | locus YCL016C, strain dcc1, stronger effect = lower value 1.03 | locus YCL029C, strain bik1, stronger effect = lower value 1.01 | locus YCL061C, strain MRC1 (second series), stronger effect = lower value 1.01 | locus YCL069W, strain vba3, stronger effect = lower value 1.03 | locus YCR088W, strain abp1, stronger effect = lower value 1.02 | locus YDL005C, strain med2, stronger effect = lower value 1.03 | locus YDL035C, strain GPR1, stronger effect = lower value 0.995 | locus YDL040C, strain nat1, stronger effect = lower value 1.03 | locus YDL074C, strain BRE1, stronger effect = lower value 1.04 | locus YDL101C, strain DUN1, stronger effect = lower value 1.04 | locus YDL134C, strain PPH21, stronger effect = lower value 0.985 | locus YDL185W, strain tfp1, stronger effect = lower value 1 | locus YDL192W, strain arf1, stronger effect = lower value 1 | locus YDR001C, strain nth1, stronger effect = lower value 1.03 | locus YDR069C, strain doa4, stronger effect = lower value 0.998 | locus YDR101C, strain arx1, stronger effect = lower value 0.993 | locus YDR137W, strain rgp1, stronger effect = lower value 1.06 | locus YDR159W, strain sac3, stronger effect = lower value 1.06 | locus YDR162C, strain NBP2, stronger effect = lower value 1.01 | locus YDR195W, strain ref2 1.07 | locus YDR297W, strain sur2, stronger effect = lower value 1.03 | locus YDR318W, strain mcm21, stronger effect = lower value 1.02 | locus YDR334W, strain swr1, stronger effect = lower value 1.03 | locus YDR335W, strain msn5, stronger effect = lower value 1.03 | locus YDR363W, strain ESC2, stronger effect = lower value 1.01 | locus YDR388W, stronger effect = lower value 1.01 | locus YDR392W, strain spt3, stronger effect = lower value 0.937 | locus YDR502C, strain sam2, stronger effect = lower value 0.995 | locus YEL003W, strain gim4, stronger effect = lower value 1.03 | locus YEL037C, strain rad23, stronger effect = lower value 1.03 | locus YEL061C, strain CIN8 (second series), stronger effect = lower value 1.03 | locus YEL061C, strain CIN8, stronger effect = lower value 1.01 | locus YER002W, strain NOP16, stronger effect = lower value 0.994 | locus YER015W, strain faa2, stronger effect = lower value 1.03 | locus YER016W, strain bim1, stronger effect = lower value 1 | locus YER110C, stronger effect = lower value 1.02 | locus YER111C, strain swi4, stronger effect = lower value 1.04 | locus YER155C, strain BEM2 (second series), stronger effect = lower value 0.966 | locus YER155C, strain BEM2, stronger effect = lower value 1.01 | locus YER167W, strain BCK2, stronger effect = lower value 1.01 | locus YFR010W, strain ubp6, stronger effect = lower value 1.03 | locus YGL078C, strain dbp3, stronger effect = lower value 1.02 | locus YGL086W, strain mad1, stronger effect = lower value 0.996 | locus YGL167C, strain pmr1, stronger effect = lower value 1.04 | locus YGL173C, strain kem1, stronger effect = lower value 1.04 | locus YGL227W, strain vid30, stronger effect = lower value 1.03 | locus YGL240W, strain doc1, stronger effect = lower value 1.03 | locus YGL248W, strain PDE1, stronger effect = lower value 1.04 | locus YGL253W, strain hxk2, stronger effect = lower value 1.01 | locus YGR135W, strain pre9, stronger effect = lower value 1.04 | locus YGR252W, strain gcn5, stronger effect = lower value 1.02 | locus YHR013C, strain ard1, stronger effect = lower value 0.965 | locus YHR027C, strain rpn1, stronger effect = lower value 1.03 | locus YHR030C, strain SLT2, stronger effect = lower value 1 and 0.96 | locus YHR079C, strain IRE1 (second series), stronger effect = lower value 1.01 | locus YHR079C, strain IRE1, stronger effect = lower value 0.961 | locus YHR094C, strain hxt1, stronger effect = lower value 1.01 | locus YHR129C, strain ARP1, stronger effect = lower value 1.02 | locus YHR142W, strain chs7, stronger effect = lower value 1.04 | locus YHR200W, strain rpn10, stronger effect = lower value 1.01 | locus YIL066C, strain RNR3, stronger effect = lower value 1.02 | locus YIL073C, strain SPO22, stronger effect = lower value 1.01 | locus YIL125W, strain kgd1, stronger effect = lower value 1 | locus YIR030C, strain dcg1, stronger effect = lower value 1 | locus YJL092W, strain hpr5, stronger effect = lower value 1.02 | locus YJL095W, strain BCK1 (second series), stronger effect = lower value 1.03 | locus YJL095W, strain BCK1, stronger effect = lower value 1.07 and 0.962 | locus YJL115W, strain asf1, stronger effect = lower value 1.05 | locus YJL129C, strain trk1, stronger effect = lower value 1.02 | locus YJL134W, strain LCB3, stronger effect = lower value 1.01 | locus YJL154C, strain vps35, stronger effect = lower value 1.02 | locus YJL164C, strain tpk1, stronger effect = lower value 1.02 | locus YJL166W, strain qcr8, stronger effect = lower value 1 | locus YJL168C, strain set2, stronger effect = lower value 1.01 | locus YJL187C, strain SWE1 (second series), stronger effect = lower value 1.05 | locus YJL187C, strain SWE1, stronger effect = lower value 1.03 | locus YJR043C, strain POL32, stronger effect = lower value 0.981 | locus YJR066W, strain TOR1, stronger effect = lower value 0.979
